Experiment [1] deals with Human papillomavirus type 1a protein E7 (residues 44-93). The experiment in a line: small molecules binding HPV E7 44-93 – biochemical, small-molecule microarray, residues 44-93, 635 nm fluorescence, primary screen (AID 1108).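 Further: E7 fragment applied at 1 µg/mL in TBST for 1 h at 4 C; score combines spot fluorescence with its signal to noise ratio.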 The settings on record: fluorescence 635 nm, higher = more signal.
Experiment [2] in a line: hepatitis C replication reporter changes, two-sided – Huh7 cells, luciferase reporter, HCV replication inhibitor project, primary screen (AID 1109).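 Further: huh7 hepatoma cells harbouring a luciferase neomycin HCV replicon reporter; luciferase luminescence as measure of HCV replicon replication; test concentration not given here.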 The settings on record: Huh7 HCV replicon luciferase reporter, 48 h; higher = more signal.
The target in experiment [3] is Left-right determination factor 2 (Homo sapiens) (UniProt O00292). The experiment in a line: small molecules binding LEFTY2 protein – biochemical, small-molecule microarray, 635 nm fluorescence scan, primary screen (AID 1110). The note with it: higher = more signal.
Sequence of Left-right determination factor 2 (Homo sapiens) (O00292 whole entry, looked up): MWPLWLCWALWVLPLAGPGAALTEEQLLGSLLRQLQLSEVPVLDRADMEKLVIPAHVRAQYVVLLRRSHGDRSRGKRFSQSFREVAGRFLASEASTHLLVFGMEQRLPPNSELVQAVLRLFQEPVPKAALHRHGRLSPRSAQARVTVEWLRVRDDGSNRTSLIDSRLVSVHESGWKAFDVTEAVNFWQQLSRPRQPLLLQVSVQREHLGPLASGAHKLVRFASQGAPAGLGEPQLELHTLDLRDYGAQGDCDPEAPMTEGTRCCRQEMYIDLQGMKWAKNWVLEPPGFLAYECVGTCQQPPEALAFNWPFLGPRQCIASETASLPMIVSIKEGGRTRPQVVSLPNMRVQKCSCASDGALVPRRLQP
Experiment [4] deals with Calmodulin-1 (Homo sapiens) (UniProt P0DP23). Briefly: small molecules binding calmodulin-1 with EGTA – biochemical, small-molecule microarray, Cy5-labelled CALM1, profiling panel (AID 1111).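 Further: labelled calmodulin applied in Tris saline Tween buffer holding calcium plus EGTA and DTT.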 The settings on record: Cy5-CALM1 binding fluorescence, higher = more signal.
For experiment [5] the target is unchanged. Briefly: small molecules binding Ca-loaded calmodulin-1 – biochemical, small-molecule microarray, Cy5-labelled CALM1, plus calcium, artefact control for SMM control-protein annotation, profiling panel (AID 1112).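 Further: score merges spot fluorescence with signal to noise from triplicate slides.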 The settings on record: Cy5-CALM1 binding fluorescence, higher = more signal.
A short description of experiment [6]: probe aWnt5a binding to arrayed compounds – biochemical, biotinylated probe, 635/667 nm fluorescence, primary screen (AID 1113).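 Further: score merges 667 nm fluorescence intensity with signal-to-noise per printed feature.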 The note with it: small-molecule microarray, higher = more signal.
Experiment [7] is described as follows: probe aShh binding to arrayed compounds – biochemical, biotinylated probe, 635/667 nm fluorescence, primary screen (AID 1114).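 Further: probe is biotin-labelled aShh protein from a stem cell growth factor screen; measures binding of labelled protein to compounds printed on the slide; score merges feature fluorescence at 667 nm with signal-to-noise.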 The settings on record: small-molecule microarray, higher = more signal.
Experiment [8] is described as follows: probe aNog binding to arrayed compounds – biochemical, biotinylated probe, 635/667 nm fluorescence, primary screen (AID 1115).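 Further: probe is biotinylated aNog protein used at 0.15 µg/mL for 1 h at 4 C; z-score combines 667 nm fluorescence of each spot with its signal to noise.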 The note with it: small-molecule microarray, higher = more signal.
Experiment [9] has as its target Torsin-1A-interacting protein 1 (Homo sapiens) (UniProt Q5JTV8). The experiment in a line: compound microarray binding of lysate hLAP1 – cell lysate, small-molecule microarray, COS7 lysate, 635/667 nm fluorescence, primary screen (AID 1116). The settings on record: 635 nm fluorescence, higher = more signal.
In experiment [10] the target is Alpha-bungarotoxin (Bungarus multicinctus) (UniProt P60615). Briefly: compounds binding labelled alpha-BTX control protein – biochemical, small-molecule microarray, Alexa647 label, 635/667 nm fluorescence, artefact control for SMM control protein annotation, profiling panel (AID 1117). The settings on record: alpha-BTX-A647 binding fluorescence, higher = more signal.
Sequence of Alpha-bungarotoxin (Bungarus multicinctus) (P60615 whole entry, looked up): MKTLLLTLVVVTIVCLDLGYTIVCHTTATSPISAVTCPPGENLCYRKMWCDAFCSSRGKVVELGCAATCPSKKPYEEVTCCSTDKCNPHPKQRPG

The target of experiment [11] is Albumin (Bos taurus) (UniProt P02769). Briefly: compounds binding labelled BSA control protein – biochemical, small-molecule microarray, Alexa647 label, 635/667 nm fluorescence, artefact control for SMM control protein annotation, profiling panel (AID 1118).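 Further: score merges 667 nm emission intensity and signal-to-noise per printed compound spot.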 The note with it: BSA-A647 binding, fluorescence 635 nm, higher = more signal.
Sequence of Albumin (Bos taurus) (P02769 whole entry, looked up): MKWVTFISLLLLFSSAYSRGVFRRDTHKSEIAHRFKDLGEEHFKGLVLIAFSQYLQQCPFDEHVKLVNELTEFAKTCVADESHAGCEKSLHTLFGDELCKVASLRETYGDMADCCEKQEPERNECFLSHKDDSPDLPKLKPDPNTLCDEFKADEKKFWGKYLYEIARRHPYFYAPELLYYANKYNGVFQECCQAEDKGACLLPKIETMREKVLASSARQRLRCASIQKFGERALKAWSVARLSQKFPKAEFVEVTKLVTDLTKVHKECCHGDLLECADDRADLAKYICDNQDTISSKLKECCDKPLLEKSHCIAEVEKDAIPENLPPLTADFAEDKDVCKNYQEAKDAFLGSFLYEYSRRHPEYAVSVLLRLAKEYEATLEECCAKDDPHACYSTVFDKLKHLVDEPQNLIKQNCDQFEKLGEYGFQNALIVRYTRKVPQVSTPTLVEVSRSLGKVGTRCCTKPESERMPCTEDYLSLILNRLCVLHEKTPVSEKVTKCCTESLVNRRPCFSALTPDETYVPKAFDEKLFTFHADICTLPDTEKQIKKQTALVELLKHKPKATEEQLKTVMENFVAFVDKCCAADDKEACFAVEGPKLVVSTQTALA
Experiment [12] in a line: probe aXIP binding to arrayed compounds – biochemical, NeuroSMM set, 635/667 nm fluorescence, primary screen (AID 1119).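 Further: probe is the protein aXip251-270 applied at 1 µg/mL to compound-printed slides; binding of probe to printed compounds measured as 667 nm fluorescence plus signal to noise.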 The note with it: small-molecule microarray, higher = more signal, called active from +8 up or from −8 down.
A short description of experiment [13]: probe aNOTCH3 binding on compound microarray – biochemical, small-molecule microarray, 635/667 nm fluorescence, primary screen (AID 1120).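 Further: probe is a biotin-tagged antibody raised against NOTCH3 rather than NOTCH3 protein; score merges spot fluorescence near 667 nm with spot signal to noise.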 The note with it: higher = more signal.
Experiment [14] in a line: probe aNOTCH2 binding on compound microarray – biochemical, small-molecule microarray, 635/667 nm fluorescence, primary screen (AID 1121).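 Further: score merges feature fluorescence read at 667 nm with its signal to noise.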 The settings on record: higher = more signal.
Experiment [15] concerns the target Carbonic anhydrase 2 (Homo sapiens) (UniProt P00918). Briefly: compounds binding carbonic anhydrase 2 – biochemical, small-molecule microarray, Alexa647-labelled CAII, profiling panel (AID 1122). The note with it: CAII-A647 binding fluorescence, higher = more signal.
Experiment [16] in a line: COS7 lysate on small-molecule microarray, probe aHis, 635 nm (AID 1123).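 Further: z-score combines 667nm fluorescence intensity with signal-to-noise per printed compound spot.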 The note with it: COS7 cell lysate, fluorescence, higher = more signal.
A short description of experiment [17]: probe aLAP1 signal on lysate-treated microarray – cell lysate, small-molecule microarray, COS7 lysate, primary screen (AID 1124).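 Further: lysate comes from COS7 cells expressing LAP1 and is applied at 0.3 µg/mL; score merges spot fluorescence near 667 nm with signal-to-noise over triplicate slides.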 The settings on record: probe aLAP1, fluorescence, higher = more signal.
Experiment [18] relates to Sam68 (KHDRBS1). The experiment in a line: compounds binding KHDRBS1 protein – biochemical, small-molecule microarray, 635 nm fluorescence, primary screen (AID 1125).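 Further: score merges 667 nm channel intensity with signal to noise over triplicate slides.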 The settings on record: higher = more signal.
The subject of experiment [19] is Chordin-like protein 2 (CHRDL2). The experiment in a line: compounds binding chordin-like 2 – biochemical, small-molecule microarray, 635 nm fluorescence, primary screen (AID 1126).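 Further: printed compound slides probed with Chrdl2 protein at 4 µg/mL for 1 h at 4 C; score merges 667 nm emission intensity with signal to noise over three replicate slides.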 The settings on record: fluorescence 635 nm, higher = more signal.
The target of experiment [20] is Concanavalin-A (Canavalia ensiformis) (UniProt P02866). The experiment in a line: compounds binding concanavalin A lectin – biochemical, small-molecule microarray, Alexa647 label, 635 nm, artefact control for SMM control protein annotation, primary screen (AID 1127).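 Further: z combines 667 nm emission intensity with signal-to-noise across three replicate slides.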 The settings on record: ConA-A647 binding fluorescence, higher = more signal.
Sequence of Concanavalin-A (Canavalia ensiformis) (P02866 whole entry, looked up): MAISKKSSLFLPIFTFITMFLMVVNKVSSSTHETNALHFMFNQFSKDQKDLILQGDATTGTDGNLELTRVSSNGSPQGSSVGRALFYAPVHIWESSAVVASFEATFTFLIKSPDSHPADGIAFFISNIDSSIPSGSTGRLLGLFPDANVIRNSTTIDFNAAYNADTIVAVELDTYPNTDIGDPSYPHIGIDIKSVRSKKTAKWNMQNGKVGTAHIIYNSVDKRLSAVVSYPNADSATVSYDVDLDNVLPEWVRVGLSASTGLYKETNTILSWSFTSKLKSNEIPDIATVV

Structures are written as SMILES. Calls of active or inactive are those of the source.

Consider four compounds from PubChem BioAssay.

Sequence of Torsin-1A-interacting protein 1 (Homo sapiens) (Q5JTV8 whole entry, looked up): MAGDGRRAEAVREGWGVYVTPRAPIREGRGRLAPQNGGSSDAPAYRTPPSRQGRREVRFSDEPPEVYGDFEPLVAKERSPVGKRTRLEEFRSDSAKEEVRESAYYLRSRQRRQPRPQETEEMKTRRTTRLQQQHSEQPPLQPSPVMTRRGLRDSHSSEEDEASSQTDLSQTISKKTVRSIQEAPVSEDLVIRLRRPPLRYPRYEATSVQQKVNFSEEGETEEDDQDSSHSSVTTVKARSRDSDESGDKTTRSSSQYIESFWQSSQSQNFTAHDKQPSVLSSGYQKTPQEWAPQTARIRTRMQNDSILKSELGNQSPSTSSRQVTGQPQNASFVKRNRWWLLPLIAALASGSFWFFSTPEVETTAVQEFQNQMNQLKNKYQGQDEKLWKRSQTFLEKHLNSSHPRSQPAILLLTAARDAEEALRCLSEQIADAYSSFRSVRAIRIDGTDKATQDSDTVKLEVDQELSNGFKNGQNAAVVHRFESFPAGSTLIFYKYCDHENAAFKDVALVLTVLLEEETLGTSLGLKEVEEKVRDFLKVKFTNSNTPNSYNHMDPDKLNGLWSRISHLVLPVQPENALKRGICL

`CCOC(=O)C[C@H]1[C@H](OC(=O)c2cc3ccccc3oc2=O)[C@@H](NC(=O)c2ccc3ccccc3c2)c2cc(OCCCO)ccc2N1C(=O)c1ccc2ccccc2n1`: the composite z-score in experiment [1] was -0.0309; in experiment [3], 0.57; in [4] it was -0.0337; in [5] it was -0.463; in experiment [6], 0.0554; in [7] it was -0.138. Also, the composite z-score in experiment [8] was 0.193; in [9], 0.529; in experiment [10] it was 0.992; in experiment [11], 0.668; in experiment [13], 0.0842; in [14], -0.122. The composite z-score worked out at 0.426 in experiment [15]; 0.193 in experiment [16]; 0.155 in experiment [17]; 0.325 in experiment [18]; 0.731 in experiment [19]; 0.536 in experiment [20]. Besides, in [2], the z-score was -1.15. Also, in [12], the composite Z-score is 0.575 (inactive).

For `Cc1ccccc1C(O)C1C=CC2C(=O)N(c3ccccc3)C(=O)C2N1Nc1ccc(C#N)cc1` (stereo not given), the composite z-score in [1] is 1.22; in experiment [3] it was 0.588; in [4], 2.68; in experiment [5] it was 1.27; in experiment [6], 0.24; in [7], 0.333. In addition, the composite z-score came to 2.26 in [8]; 3.02 in experiment [9]; 1.94 in experiment [10]; 1.04 in [11]; 0.841 in experiment [13]; 0.417 in experiment [14]. Moreover, the composite z-score in [15] came to 0.652; in [16], 2.87; in experiment [17], 1.37; in experiment [18] it was 1.31; in [19], 0.632; in experiment [20] it was 1.18. The z-score in experiment [2] is -0.15. Also, the composite Z-score in [12] is 1.4 (inactive).

With `CO[C@@H]1COC(=O)[C@H](COCc2ccccc2)NC(=O)CC=C[C@@H](C)[C@H](OC)COC(=O)[C@H](COCc2ccccc2)NC(=O)CC=C[C@H]1C`, the composite z-score in [1] was -0.417; in experiment [3], 0.644; in experiment [4] it was -0.409; in experiment [5], -1.01; in experiment [6], -0.0927; in [7], -0.0626. Also, the composite z-score in [8] was -0.349; in experiment [9], -0.217; in experiment [10], -0.774; in [11], -0.711; in experiment [13], -0.0063; in experiment [14], -0.112. Also, the composite z-score in experiment [15] is -0.319; in experiment [16] it was 0.107; in experiment [17], -0.225; in experiment [18], -0.136; in experiment [19], 1.1; in experiment [20], -0.582. Further, the z-score in [2] was -0.0527. In addition, in experiment [12], the composite Z-score is -0.14 (inactive).

Regarding `COC(=O)C[C@H]1O[C@]2(C(=O)N(Cc3ccccc3)c3ccc(I)cc32)[C@@H](C)[C@@H]1[Si](C)(C)c1ccc(OC)cc1`, the composite z-score in [1] is -1.02; in experiment [3] it was -0.0651; in [4], 0.267; in experiment [5] it was 0.286; in experiment [6] it was -0.0462; in experiment [7], 0.0062. The composite z-score in experiment [8] was -0.208; in experiment [9], -0.267; in experiment [10] it was 0.13; in [11], 0.298; in [13], -0.185; in experiment [14], -0.0956. Further, the composite z-score in experiment [15] was -0.228; in [16], -0.322; in [17], -0.0227; in experiment [18], -0.879; in [19] it was 0.0477; in experiment [20], -0.0276. Also, in experiment [2], the z-score is 0.486. For the same compound, in [12], the composite Z-score was 0.167 (inactive).
